Data on 10 compounds can be found in PubChem BioAssay AID1671463 (Sanford-Burnham Center for Chemical Genomics, 2021).

Hit rate of the full screen: of about 370,000 compounds, about 520 (0.14%) were called active. This excerpt belongs to a sample that is enriched for actives. A number with no mark means an inactive call. Cut-off read from the data, not from the text of the source: active = activation above about 40%; inactive = the rest.

Chain of Atrial natriuretic peptide receptor 1 (Homo sapiens) (P16066 whole entry, looked up): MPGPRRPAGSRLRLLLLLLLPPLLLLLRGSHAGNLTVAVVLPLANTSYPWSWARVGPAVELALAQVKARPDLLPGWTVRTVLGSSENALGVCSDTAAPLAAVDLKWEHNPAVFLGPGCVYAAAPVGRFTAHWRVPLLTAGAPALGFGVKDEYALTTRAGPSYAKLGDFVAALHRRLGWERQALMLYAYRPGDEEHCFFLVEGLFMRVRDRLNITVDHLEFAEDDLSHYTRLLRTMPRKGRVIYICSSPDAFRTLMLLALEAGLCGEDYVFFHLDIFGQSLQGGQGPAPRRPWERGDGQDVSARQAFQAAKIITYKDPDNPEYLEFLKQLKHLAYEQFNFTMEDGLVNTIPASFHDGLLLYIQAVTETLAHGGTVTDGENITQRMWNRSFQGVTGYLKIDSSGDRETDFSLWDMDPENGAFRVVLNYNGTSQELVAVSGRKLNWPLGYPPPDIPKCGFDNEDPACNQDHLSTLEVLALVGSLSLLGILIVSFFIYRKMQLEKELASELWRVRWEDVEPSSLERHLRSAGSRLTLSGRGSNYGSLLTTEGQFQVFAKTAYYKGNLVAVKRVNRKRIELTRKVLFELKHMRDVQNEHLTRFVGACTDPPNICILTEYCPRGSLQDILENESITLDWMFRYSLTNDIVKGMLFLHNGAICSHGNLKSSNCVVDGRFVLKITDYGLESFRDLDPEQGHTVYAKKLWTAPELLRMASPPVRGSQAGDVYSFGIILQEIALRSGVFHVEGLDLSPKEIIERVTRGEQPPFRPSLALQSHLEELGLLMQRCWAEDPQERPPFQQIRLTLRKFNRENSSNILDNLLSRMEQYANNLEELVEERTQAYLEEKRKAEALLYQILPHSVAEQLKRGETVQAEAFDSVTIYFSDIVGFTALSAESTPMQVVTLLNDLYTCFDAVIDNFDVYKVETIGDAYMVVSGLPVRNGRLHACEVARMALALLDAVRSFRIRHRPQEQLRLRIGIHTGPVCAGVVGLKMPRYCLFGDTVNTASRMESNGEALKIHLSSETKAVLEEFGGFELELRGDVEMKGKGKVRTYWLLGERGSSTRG

This assay has as its target Atrial natriuretic peptide receptor 1 (Homo sapiens) (UniProt P16066). Put plainly: GC-A stimulated cGMP production enhancers – HEK293 GC-A cells, cGMP TR-FRET, EC30 ANP, primary screen (AID 1671463). The following applies: at 10 µM, active compounds read high; 0% at EC30 ANP, 100% saturating ANP unless noted. On the technique in general: TR-FRET usually uses a lanthanide donor and a delayed reading to cut background.
As to `O=C1NC(=O)N(Cc2ccco2)C(=O)/C1=C\c1ccc(-c2ccc(F)cc2)o1`, the activation was 48.8% [setting not given] (active).
The result for `COC(=O)C1=C(c2cc3ccccc3o2)C[C@@H]2CC[C@H]1N2C(=O)NC1CCCCC1` reads -7.28%.
As to `Cc1ccccc1CCC[C@@H](CC1CCCCC1)CN(C)C(=O)Oc1ccccc1`, the activation is 2.21%.
The result for `Cc1cccc(N2C(=O)NC(=O)/C(=C\c3cnn(-c4ccccc4)c3)C2=O)c1` reads 54.5% [setting not given] (active); that for `Cc1cc(N2CCNC[C@@H]2C)ccc1N1CC[C@H](O)C1`, -0.67%; that for `COP(=O)(Sc1ccccc1)C(Cc1ccccc1)NC(=O)OCc1ccccc1` (stereo not given), -3.05%.
The result for `Nc1ccc([N+](=O)[O-])cc1` reads 1.78%; that for `CO[C@H]([C@H](C)/C=C/N(C)C=O)[C@@H](C)C(=O)CC[C@H](C)[C@H](O)[C@H](C)[C@H]1OC(=O)/C=C/C(C)=C/[C@H](O)[C@H](OC)C[C@@H]2C=CC[C@@H](C[C@H](OC)[C@@]3(CO3)[C@@H](OC)C[C@@H](OC)[C@@H]1C)O2`, -33.1%; that for `CCOC(=O)CC1=C(C(=O)OCC)C2(C(=O)N1)C(C(=O)OC)=C(N)Oc1ccccc12` (stereo not given), -13.7% [setting not given].
The result for `COc1ccc2c(c1)[C@@]13CCCCC1[C@@H](C2)NCC3` (stereo not given in full) reads 2.3% [setting not given].
